Activity change and outcome data for 37 molecules are collected here from PubChem BioAssay AID977622 (Broad Institute, 2014).

The whole screen tested about 1,900 compounds, of which fewer than 10 were called active. Not shown: some 39% with an inconclusive outcome.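 Rule for the calls: active = Green signal of the normal strain falls at least twice as much as red signal of the resistant mutant, with overall culture growth loss under a set limit; inconclusive = no clear call, values can overlap the other calls; inactive = the rest.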 These entries were drawn from the full list.

Test [1] can be described thus: growth inhibition of wild-type GFP E. coli, dose response, h38 mutant RFP, cherry-pick (AID 977622). The note with it: activity change: E. coli mixed culture, total growth OD600 at 50 uM, at 50 µM.
The test system of test [2] is E. coli h38 humanized mutant ribosome RFP fluorescence, mixed culture, 24 h. Described as above. Conditions: h38 mutant RFP at 50 uM; at 50 µM.

As to `COCc1[nH]nc2c1C(c1ccc3c(c1)OCO3)N(c1ccc(OC)cc1)C2=O` (stereo not drawn), in test [1], the activity change was determined as 1.74% and the molecule was classed as inactive.

Regarding `O=C(c1cc(COc2ccc(F)cc2F)on1)N1CCCC(c2ccccc2)C1` (stereo not drawn), in test [1], the activity change came to 5.17% and the molecule was classed as inactive. In addition, the activity change in test [2] was -5.01%.

As for `CCOC(=O)Cc1csc(SCC(=O)Nc2cc(C)ccc2OC)n1`, the activity change in test [1] was -33.1%; in test [2], 38.6%. Further, in test [1], the molecule was classed as inactive.

Consider `CC(=O)Nc1cccc(OCc2ccc([N+](=O)[O-])cc2)c1`, for which, in test [1], the activity change was -10.5% and the molecule was classed as inactive. The activity change in test [2] is -23.9%.

For `CC(CCc1ccccc1)NC(=O)CNC(=O)COc1ccccc1` (stereo not drawn), in test [1], the activity change is -14.6% and the result was inactive. Moreover, the activity change in test [2] was 9.58%.

On to `O=S(=O)(NOCc1ccc(Cl)cc1)c1ccc(Cl)cc1`, for which, in test [1], the activity change is -42.8% and the molecule was classed as inactive. Moreover, the activity change in test [2] was -52%.

For the molecule `O=C(c1cccc2ccccc12)C1CCCN(C(=O)CCc2cnccn2)C1` (stereo not drawn), in test [1], the activity change is -12% and the molecule was classed as inactive. Also, the activity change in test [2] is -5.75%.

For the molecule `C[C@@H]1CN([C@@H](C)CO)C(=O)c2cc(NC(=O)Nc3cccc4ccccc34)ccc2O[C@@H](C)CCCCO[C@H]1CN(C)C`, the activity change is -2.41% in test [1] and -18% in test [2]. Also, the result in test [1] was inactive.

As for `C[C@]12C(=O)N(c3ccc(F)cc3)C(=O)N1[C@@H]1c3ccccc3OC[C@@H]1[C@H]2c1ccccc1`, in test [1], the activity change was -20.2% and the outcome was inactive. Further, in test [2], the activity change was -13.6%.

For `O=C(O)c1cccc2c1-c1ccc([N+](=O)[O-])cc1C2=O`, the activity change in test [1] was -0.103%; in test [2] it was -6.27%. In addition, the outcome in test [1] was inactive.

`COc1ccc([C@H]2C[C@H](O)C[C@@H](CCn3cc(-c4ccccc4)nn3)O2)cc1`: in test [1], the activity change is -21.6% and the molecule was called inactive. The activity change in test [2] came to 19.3%.

Take `O=C(Nc1ccc(F)cc1)N1CCCCN2[C@@H](CO)[C@H](c3ccc(-c4ccncc4)cc3)[C@@H]2C1`: in test [1], the activity change stood at 12% and the call was inactive. In addition, in test [2], the activity change was -0.029%.

Turning to `Cc1ccccc1S(=O)(=O)N1C[C@H]2CON(C)[C@H]2C[C@H]1c1cccc(-c2ccc(C#N)cc2)c1`, the figures for the activity change in test [1] and in test [2] were -28.1% and -10.7%, respectively. Besides, in test [1], the result was inactive.

Take `CC(=O)Nc1cccc(OCCCOc2cccc([N+](=O)[O-])c2)c1`: in test [1], the activity change was -16.8% and the molecule was classed as inactive. For the same molecule, in test [2], the activity change is 44.4%.

Regarding `Nc1[nH]c(C(=O)c2ccccc2)c(-c2ccc3c(c2)OCO3)c1C(=O)NCCc1c[nH]c2ccccc12`, in test [1], the activity change is -18.1% and the molecule was classed as inactive. In addition, in test [2], the activity change was -20.2%.

Consider `Cc1ccc2nc(-c3ccc(Cl)cc3)c(Cc3ccccc3C(F)(F)F)n2c1`, for which, in test [1], the activity change is -10.5% and the outcome was inactive. The activity change in test [2] came to 37.7%.

Turning to `CC(C)n1nnnc1C1c2ccccc2C(=O)N1CCOc1ccccc1` (stereo not drawn), in test [1], the activity change was -14.1% and the outcome was inactive. The activity change in test [2] was -9.39%.

`Cc1occc1-c1nnc(SCC(=O)Nc2nc(-c3ccccc3)cs2)o1`: in test [1], the activity change was -4.96% and the outcome was inactive. In addition, in test [2], the activity change came to 8.71%.

Regarding `O=C(O)CC(CC(=O)Nc1ccc2ccccc2n1)c1ccccc1` (stereo not drawn), the values for the activity change in test [1] and in test [2] were -7.83% and 7.39%, respectively. For the same molecule, in test [1], the molecule was called inactive.

For `CCOC(=O)c1cccc(OC(=O)CCNC(=O)c2ccc(Cl)cc2)c1`, in test [1], the activity change is -36.4% and the molecule was called inactive. For the same molecule, in test [2], the activity change was -3.29%.

`C[C@H]1CN([C@@H](C)CO)C(=O)CCCn2nncc2CO[C@@H]1CN(C)Cc1ccccc1C(F)(F)F`: in test [1], the activity change is -28.1% and the call was inactive. For the same molecule, in test [2], the activity change was -45.2%.

On to `Cn1nc(C(=O)Nc2cccc(S(=O)(=O)N3CCCCC3)c2)c2ccccc2c1=O`, for which the activity change in test [1] was -5.66%; in test [2] it was -3.97%. In addition, the result in test [1] was inactive.

With `O=S1(=O)N[C@H](Cc2ccccc2)COc2cc(N3CCSCC3)ccc21`, in test [1], the activity change was -14.3% and the outcome was inactive. Further, the activity change in test [2] was determined as 12%.

Consider `CN(CCOc1ccccc1)S(=O)(=O)c1ccccc1C#N`, for which, in test [1], the activity change is -20.9% and the outcome was inactive.

Take `CN(C)S(=O)(=O)c1cccc(C(=O)OCC(=O)c2ccc3c(c2)NC(=O)CO3)c1`: in test [1], the activity change was -6.04% and the molecule was called inactive.

On to `O=C(COC(=O)C1CC2C=CC1C2)Nc1ccc([N+](=O)[O-])cc1` (stereo not drawn), for which, in test [1], the activity change is -15.1% and the molecule was classed as inactive. The activity change in test [2] is -8.7%.

As for `C[C@@H]1CN([C@@H](C)CO)C(=O)CCCn2nncc2CO[C@H]1CN(C)C(=O)Nc1cccc(C(F)(F)F)c1`, in test [1], the activity change is -2.42% and the outcome was inactive. Besides, the activity change in test [2] was -7.01%.

In the case of `Fc1cccc(Cc2c(-c3ccco3)nc3c4ccccc4ccn23)c1`, the activity change in test [1] is 3.21%; in test [2], 15.9%. Moreover, the outcome in test [1] was inactive.

For `O=C(c1ccccc1)C1Oc2ccccc2C2CC(c3cccs3)=NN12` (stereo not drawn), in test [1], the activity change is -7.77% and the call was inactive. For the same molecule, the activity change in test [2] came out at 46.5%.

For `C=CCSc1cc(C)nc2c(-c3ccccc3)c(C)nn12`, in test [1], the activity change was -4.42% and the outcome was inactive. For the same molecule, in test [2], the activity change is -3.25%.

With `Cc1cc(C)c(OCC(=O)OCC(=O)N2CCc3ccccc3C2)c(C)c1`, in test [1], the activity change is -18.4% and the molecule was classed as inactive. The activity change in test [2] is -19.1%.

For the molecule `Cc1noc(C)c1NC(=O)Nc1ccc2c(c1)C(=O)N([C@H](C)CO)C[C@H](C)[C@H](CN(C)C(=O)Nc1ccc3c(c1)OCO3)OCCCC[C@@H](C)O2`, the values for the activity change in test [1] and in test [2] were -29.4% and -22.3%, respectively. In addition, the molecule was classed as inactive in test [1].

Take `COc1ccccc1NC(=O)CSc1nccn1Cc1ccc(F)cc1`: the activity change in test [1] is -34.2%; in test [2], -43.9%. In test [1], the molecule was classed as inactive.

In the case of `COc1cc2ccccc2cc1C(=O)NCC(c1cccs1)N(C)C` (stereo not drawn), in test [1], the activity change was -20.3% and the call was inactive. In addition, in test [2], the activity change turned out to be 10.8%.

On to `COc1cccc(NC(=O)N(C)C[C@H]2Oc3ncc(C#Cc4cccnc4)cc3C(=O)N([C@H](C)CO)C[C@H]2C)c1`, for which, in test [1], the activity change is -8.41% and the result was inactive. In test [2], the activity change was -2.54%.

`O=C(O)CC(CC(=O)Nc1ccc(Oc2ccccc2)cc1)c1ccccc1` (stereo not drawn): the results for the activity change in test [1] and in test [2] were -38.6% and -21.4%, respectively. The call in test [1] was inactive.

Take `Cc1onc(-c2ccccc2Cl)c1C(=O)N1CCN(Cc2ccc3c(c2)OCO3)CC1`: in test [1], the activity change is -18.8% and the molecule was classed as inactive. Further, the activity change in test [2] was -29.8%.
